For one compound, normalized growth results are on record in PubChem BioAssay AID1159580 (chemical genetic matrix, 2015).

The campaign covered roughly 5,500 compounds. About 2,000 (36%) were called active. Another 18% or so got no clear call; they are omitted. The list shows a part of the results. Unmarked numbers belong to inactive results. Cut-off read from the data, not from the text of the source: active = normalized growth mostly below about 0.91 (no sharp cut-off); inconclusive = no clear call, values can overlap the other calls; inactive = mostly above about 0.92.

The assay can be described thus: chemical genetic growth profiling, strain panel (AID 1159580).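 Note: tested at 20 µM; growth read once vehicle control cultures reached saturation at 30 °C; 1 = growth at the plate median or of vehicle wells; lower values mean less growth of the strain.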 To be noted: S. cerevisiae deletion strains, growth OD.

Take `CCCn1c(=O)c2c(ncn2C)n(CCC)c1=O`: the normalized growth was 0.983 (locus YAL013W, strain DEP1, hits give low values); 1.13 [resistant] (active) (locus YAL040C, strain CLN3, hits give low values); 1 (locus YCL061C, strain MRC1 (second series), hits give low values); 1.02 (locus YDR150W, strain NUM1, hits give low values); 0.964 (locus YDR363W, strain ESC2, hits give low values); 0.999 (locus YER002W, strain NOP16, hits give low values). In addition, the normalized growth runs as follows: (locus YGR078C, strain PAC10, hits give low values) 0.986; (locus YNL128W, strain TEP1, hits give low values) 0.992; (locus YNL175C, strain NOP13, hits give low values) 1; (locus YNL197C, strain WHI3, hits give low values) 1; (locus YNL224C, strain SQS1, hits give low values) 0.988; (locus YNL322C, strain KRE1, hits give low values) 0.994. The normalized growth was 0.981 (locus YOR083W, strain WHI5 (second series), hits give low values) and 1.01 (locus YPL241C, strain CIN2, hits give low values).
